ELG1 genotoxic: inducers of genotoxicity in HEK293T ELG1-luciferase cells. HEK293T ELG1-luciferase reporter, luminescence, 16 h. Potency, µM (titrated, usually from 46 µM), for the others: top-dose activity change, positive = activation, actives largely listed as activators. actives 1.3% (n = 330,000). AID 504466; note: % of control where 0% means no effect; nearly all actives have a fitted effect of over 60% in size
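16 hr compound incubation (37 °C, 5% CO2) of HEK293T cells carrying luciferase-tagged ELG1; luciferase then measured by ONE-Glo luminescence after 30 min at RT.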
SMN2 splice enh: SMN2 splice variant enhancement. HEK293 SMN2-luciferase splicing reporter, luminescence, 30-36 h. actives 2.8% (n = 210,000). Potency, µM (highest dose often 46.1 µM), without a hit: at the highest dose activity change, positive = activation, usual class: activators. AID 1458; note: % of control where 0% means no effect; nearly all actives have a fitted effect of over 55% in size
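HEK293 cells carry an SMN2 minigene-luciferase reporter in which exon 7 inclusion puts luciferase in frame. Cells were seeded at 2000 cells/well, attached for 10-12 hours, then exposed to compounds for 30-36 hours at 37C before ONE-Glo luminescence.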
FLuc counter: firefly luciferase modulation, counter-screen for miR-21 project. actives 6.9% (n = 360,000). Potency, µM (series often up to 57.5 µM), inactives show top-dose activity change, negative = inhibition, actives largely listed as inhibitors. purified FLuc, Km substrates, luminescence inhibition. P08659;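 note: plate controls were vehicle for no effect and reference inhibitor for full effect; nearly all actives have a fitted effect of over 55% in size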
Target sequence (P08659 whole entry, looked up): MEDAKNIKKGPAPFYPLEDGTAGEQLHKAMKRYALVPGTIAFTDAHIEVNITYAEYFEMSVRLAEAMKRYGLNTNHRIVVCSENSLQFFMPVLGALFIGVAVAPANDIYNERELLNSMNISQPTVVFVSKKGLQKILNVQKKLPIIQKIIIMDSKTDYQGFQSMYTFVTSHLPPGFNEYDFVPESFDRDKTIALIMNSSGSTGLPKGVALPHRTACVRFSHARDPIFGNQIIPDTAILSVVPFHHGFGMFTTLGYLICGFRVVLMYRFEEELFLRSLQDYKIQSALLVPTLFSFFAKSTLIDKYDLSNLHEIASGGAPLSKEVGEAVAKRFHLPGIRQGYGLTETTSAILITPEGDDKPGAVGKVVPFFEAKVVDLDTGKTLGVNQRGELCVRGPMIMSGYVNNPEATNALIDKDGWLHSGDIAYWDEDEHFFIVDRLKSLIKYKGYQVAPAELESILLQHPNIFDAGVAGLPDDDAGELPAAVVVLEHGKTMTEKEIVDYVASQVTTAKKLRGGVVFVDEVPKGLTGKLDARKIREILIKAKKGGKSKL
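Purified P. pyralis luciferase (10nM final) with 10uM D-luciferin and 10uM ATP (Km levels) in 50mM Tris acetate pH 7.5, 10mM Mg acetate, 0.01% Tween-20, 0.05% BSA; qHTS 6-point titration, ~60 µM downward; luminescence read.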
Rab9 promoter act: Rab9 promoter activation. Potency, µM (highest dose often 9.22 µM), without a hit: top-dose activation, negative = inhibition, most hits filed as activators. actives 2.8% (n = 320,000). AID 485297. Huh7 Rab9 promoter-luciferase reporter, luminescence, 24 h; note: % of control where 0% means no effect; nearly all actives have a fitted effect of over 60% in size
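Huh7 cells stably carrying a Rab9 promoter-luciferase reporter, 1500 cells per well in OP-MEM I with 10% FBS, treated with compound 24 hours at 37C. Luciferase activity read by luminescence after 10 minutes with Amplite reagent.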
NPC1 prom act: NPC1 promoter activation; Huh7 NPC1 promoter luciferase reporter, 24 h; actives 2.4% (n = 320,000); Potency, µM (doses to about 9.22 µM), for inactives: at the highest dose activation, actives largely listed as activators; note: % of control where 0% means no effect; nearly all actives have a fitted effect of over 60% in size
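Luminescence read-out of NPC1 promoter-driven luciferase in stably transfected Huh7 cells; compounds delivered in DMSO and left 24 h at 37C, 5% CO2, qHTS titration format.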
* = called active by the depositor; [ ] = dose if it differs, or a comment. Sampled rows, rich in hits. Any-hit rate of the full collection: about 7.4%. Calls come from the whole dose curve; as a rule, active = well fitted curve in the direction sought with a large enough effect; inconclusive = small, poorly fitted or top-dose-only effect, or another doubt; inactive = no such curve, though single readings can be large; an effect the other way counts as inactive or inconclusive. Potency is the fitted concentration of half-maximal effect.

Results for CCN(CC(=O)Nc1ccccc1OC)C(=O)CSCc1ccc(C)cc1 ?
ELG1 genotoxic: 0.2%; FLuc counter: 8.1%; Rab9 promoter act: 0.3%; NPC1 prom act: 0.2%

How did COc1cccc2sc(NC(=O)c3ccc(Br)s3)nc12 do in these assays?
ELG1 genotoxic: inconclusive; SMN2 splice enh: -6.8%; FLuc counter: 2.39µM*; Rab9 promoter act: inconclusive; NPC1 prom act: inconclusive

Results for FC(F)(F)c1ccccc1/C=N/N1CCN(Cc2ccccc2)CC1 ?
ELG1 genotoxic: 16.6%; SMN2 splice enh: 10.7%; FLuc counter: 19µM*; Rab9 promoter act: 25.2%; NPC1 prom act: 22.5%

How did Cc1c(N=C2NN=C(c3c[nH]c4ccccc34)CS2)c(=O)n(-c2ccccc2)n1C do in these assays?
ELG1 genotoxic: -3.4%; FLuc counter: -11.3%; Rab9 promoter act: 4.4%; NPC1 prom act: 12.0%

How did CCc1ccc(OCC(=O)N2CCc3ccccc32)cc1 do in these assays?
ELG1 genotoxic: inconclusive; FLuc counter: 2.69µM*; Rab9 promoter act: 2.24µM*; NPC1 prom act: 3.55µM*

How did CCCn1nc2cc(C(=O)NC3CCCc4ccccc43)ccc2c1OCC (configuration not stated) do in these assays?
ELG1 genotoxic: -6.9%; SMN2 splice enh: -13.4%; FLuc counter: -2.3%; Rab9 promoter act: -0.1%; NPC1 prom act: -0.3%

What do the screens show for `CCOc1ccc(NC(=O)Nc2ccc(NC(C)=O)cc2)cc1`?
ELG1 genotoxic: 12.3%; SMN2 splice enh: -14.9%; FLuc counter: -2.2%; Rab9 promoter act: 0.2%; NPC1 prom act: -0.4%

Results for Cc1cc(C)c(C)c(S(=O)(=O)Nc2ccc3cn[nH]c3c2)c1C ?
ELG1 genotoxic: -1.1%; FLuc counter: 2.7%; Rab9 promoter act: -2.8%; NPC1 prom act: -2.3%

Results for COc1ccc2[nH]cc(CCNc3nc(-c4ccc(C(=O)N(C)C)cc4)nc4ccccc34)c2c1 ?
SMN2 splice enh: 11.2µM*

Results for COCCN=C1OC(=O)N2C(=O)C3=C4C(C[C@H]5C(=O)N(c6ccccc6)C(=O)[C@H]5[C@H]4[C@@]12Cc1ccccc1)[C@H]1C(=O)N(c2ccccc2)C(=O)[C@H]1[C@H]3C (some centres not stated) ?
SMN2 splice enh: -2.5%

How did O=C(Cc1cccc2ccccc12)Nc1nc2ccccc2[nH]1 do in these assays?
ELG1 genotoxic: 1.2%; SMN2 splice enh: -1.7%; FLuc counter: -1.6%; Rab9 promoter act: -2.7%; NPC1 prom act: 0.2%

What do the screens show for `CC(C)CCNC(=O)c1ccc2c(c1)nc1n2CCCCC1`?
FLuc counter: 6.01µM*

How did COC(=O)C1=C(c2ccccc2)c2ccccc2S(=O)(=O)N1CC(=O)Nc1ccc(F)c(F)c1 do in these assays?
SMN2 splice enh: -21.2%; FLuc counter: -8.5%

How did COc1ccccc1NC(=O)COC(=O)C1C2CC3OC(=O)C1C3C2 (configuration not stated) do in these assays?
ELG1 genotoxic: -2.8%; FLuc counter: 15.1µM*; Rab9 promoter act: 5.4%; NPC1 prom act: 0.2%

What do the screens show for `COc1cccc(/C=N/n2c(=S)n(C)c3ccccc32)c1OC`?
ELG1 genotoxic: 2.6%; SMN2 splice enh: -24.9%; FLuc counter: 10.7µM*; Rab9 promoter act: -4.5%; NPC1 prom act: -3.4%

Results for Oc1ccccc1C1=NN(c2ccccc2)C(c2ccc(F)cc2)C1 (configuration not stated) ?
ELG1 genotoxic: -5.4%; FLuc counter: -4.2%; Rab9 promoter act: 2.1%; NPC1 prom act: 0.8%

How did Cc1cc(C(=O)CSc2cccc[n+]2[O-])c(C)n1-c1ccc(OC(F)F)cc1 do in these assays?
ELG1 genotoxic: 8.0%; FLuc counter: 15.1µM*; Rab9 promoter act: inconclusive; NPC1 prom act: inconclusive

How did C[C@H]1CN([C@@H](C)CO)C(=O)c2cc(NC(=O)C3CCCCC3)ccc2O[C@H]1CN(C)S(=O)(=O)c1ccccc1 do in these assays?
ELG1 genotoxic: -0.2%

Results for CC(=O)c1ccc(NC(=O)CCc2c(C)nc3c(c2C)c(=O)n(C)c(=O)n3C)cc1 ?
SMN2 splice enh: 6.1%; FLuc counter: 1.7%

How did Cc1nn(-c2ccccc2)c2sc(C(=O)OC3CCOC3=O)cc12 (configuration not stated) do in these assays?
ELG1 genotoxic: 2.0%; SMN2 splice enh: 9.0%; FLuc counter: 15.1µM*; Rab9 promoter act: -1.1%; NPC1 prom act: 2.5%

Results for COC(=O)C1=C(C(=O)OC)[C@@H]2N(Cc3ccccc3)c3ccccc3[C@@]23C[C@@H](C(=O)OC)N(S(=O)(=O)c2ccc(C)cc2)C3=N1 ?
SMN2 splice enh: -5.6%[9.22 µM]

What do the screens show for `O=C(Nc1cccc(F)c1)N1CC[C@@]2(CCCN(C(=O)c3cnccn3)C2)C1`?
SMN2 splice enh: -10.2%

Results for CN(C)c1ccc(/C=N\NC(=O)c2cccc3cc[nH]c23)cc1 ?
ELG1 genotoxic: inconclusive; FLuc counter: 12µM*; Rab9 promoter act: inconclusive; NPC1 prom act: 22.4%

Bioassay records: PubChem, National Center for Advancing Translational Sciences (NCATS)
